# PubChem BioAssay AID1508608 (The Scripps Research Institute Molecular Screening Center, 2020)
# The campaign covered roughly 2,300 compounds. About 20 (0.9%) were called active. This is one part of a sample in which actives are shown more often than they occur. Values without a mark were called inactive.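 The calls were made as follows: active = mean activation across replicates above 26.72%, the hit cutoff set for this confirmation screen; inactive = the rest.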
# Biological target: G-protein coupled receptor 151 (Homo sapiens) (UniProt Q8TDV0)
# Assay: GPR151 agonism via beta-arrestin recruitment – cell-based, PathHunter beta-arrestin, luminescence, set 2, confirmation (AID 1508608);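 also: 0% = plate median of compound wells and 100% = EA reagent high control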
# Details: GPR151 PathHunter beta-arrestin cells, 90 min, at 11.2 µM, hits give high values, 100% = signal from added EA reagent
# Chain of G-protein coupled receptor 151 (Homo sapiens) (Q8TDV0 whole entry, looked up): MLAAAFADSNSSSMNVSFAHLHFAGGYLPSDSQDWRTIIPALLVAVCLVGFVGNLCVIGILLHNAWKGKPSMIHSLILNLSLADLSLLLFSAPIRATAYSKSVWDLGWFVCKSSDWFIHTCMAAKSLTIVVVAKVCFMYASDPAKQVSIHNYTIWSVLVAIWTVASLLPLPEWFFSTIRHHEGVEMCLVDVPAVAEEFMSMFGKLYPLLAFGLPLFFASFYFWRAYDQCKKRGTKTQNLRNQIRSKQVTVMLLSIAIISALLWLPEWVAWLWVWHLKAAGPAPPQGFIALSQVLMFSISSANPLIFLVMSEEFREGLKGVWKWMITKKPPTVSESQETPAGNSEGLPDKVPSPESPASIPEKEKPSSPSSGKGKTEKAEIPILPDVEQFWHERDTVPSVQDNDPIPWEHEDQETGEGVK
row,Compound,activation
1,O=C(Nc1nc2c(s1)-c1cccc3cccc-2c13)C1CC1,-2.94%
2,COc1ccc(/C=c2\sc3ncnn3c2=O)c(OC)c1,1.55%
3,COc1ccc(-c2cc3ccc(OC(C)C(=O)O)cc3oc2=O)cc1 (centres undefined),-10.8%
4,CC(C)c1ccc(/C=N\NC(=O)Cn2c(-c3nonc3N)nc3ccccc32)cc1,0.86%
5,CCCOC(=O)CSC1=C(C#N)C(c2ccco2)C(C(=O)Nc2ccc(Cl)cc2)=C(C)N1 (centres undefined),-4.25%
6,N#Cc1c(-c2ccccc2)cc(-c2cccs2)nc1SC1CCCCC1O (centres undefined),4.8%
7,Cc1ccc2nc(NC(=O)CCCN3C(=S)NC(C)(C)CC3C)sc2c1 (centres undefined),2.74%
8,COC(=O)Cn1c(CN2CCOCC2)nc2c1c(=O)n(C)c(=O)n2C,-2.55%
9,CCC(C)NC(=O)C1CCN(S(=O)(=O)N2CCOCC2)CC1 (centres undefined),7.37%
10,CCc1ccccc1NC(=S)N(CCc1ccc(OC)c(OC)c1)Cc1cccnc1,12%
11,COc1ccc(-c2nc(-c3ccc(NC(=O)c4ccc(Br)o4)cc3)no2)cc1OC,7.05%
12,Cc1ccc(-c2nnc(SCC(=O)NCc3ccccc3Cl)nc2-c2ccc(C)cc2)cc1,-2.15%
13,O=C(CCC(=O)Nc1cc(C(F)(F)F)ccc1Cl)N/N=C\c1ccccc1O,-2.79%
14,CCCn1c(=O)c2c(nc3n2CC(C)CN3c2cccc(Cl)c2)n(C)c1=O (centres undefined),3.55%
15,Cc1ccc(NC(=O)/C(=C\c2ccco2)NC(=O)c2cccc(C)c2)cc1,0.99%
16,COc1ccc(CCN2C(=O)c3ccc(Oc4ccc(Nc5ncnc6ccccc56)cc4)cc3C2=O)cc1OC,40.5% (active)
17,CCCc1cc(=O)n2[nH]c(NCc3cccc(OC)c3)nc2n1,-0.18%
18,O=C(Nc1ncc(C(O)(C(F)(F)F)C(F)(F)F)s1)c1ccccc1Cl,-4.3%
19,COc1ccc(C)cc1NC(=O)c1sc2ncn(CC(=O)Nc3ccc(C)c(Cl)c3)c(=O)c2c1C,-0.16%
20,COc1ccc(CCNc2cc(C)nc(Nc3ccc(-n4ccnc4)cc3)n2)cc1,41.2% (active)
21,CC[n+]1c(/C=C2\Sc3ccc(C)cc3N2CCO)ccc2ccccc21,31.2% (active)
22,Cc1ccc(Cl)cc1Nc1cc(N2CCOCC2)c2nonc2c1[N+](=O)[O-],3.43%
23,COc1cc(/C=C/c2[nH]c(=O)[nH]c(=O)c2[N+](=O)[O-])ccc1OC(C)C,-3.99%
24,COC(=O)c1c(NC(=O)COc2cccc(C(F)(F)F)c2)sc2c1CCCC2,-0.94%
25,CCOC(=O)c1cnc2ccc(OCC)cc2c1Nc1ccccc1OC,0.37%

row,Compound,activation
1,CC(NC(=O)c1ccco1)c1nnc2n1CCN(Cc1cccc(F)c1)CC2 (centres undefined),17.5%
2,COc1ccc(CCNc2ccnc(Nc3ccc(N4CCOCC4)cc3)n2)cc1,28.5% (active)
3,CCCN(C(=O)Cc1nc(-c2ccc(OC)cc2)no1)c1ccccc1C,-0.07%
4,COc1ccccc1C(=O)NC(C)C(c1cccs1)N1CCOCC1 (centres undefined),-5.85%
5,CC1CC(C)CN(C(=O)c2ccc(NCc3cccs3)c(S(=O)(=O)Nc3cc(F)ccc3F)c2)C1 (centres undefined),3.31%
6,CCOc1ccc(C(=O)Nc2nc(-c3ccc(CC)cc3)cs2)cc1,4.71%
7,Cc1ccc(C2=N/C(=C\c3cccc(C(F)(F)F)c3)C(=O)O2)cc1[N+](=O)[O-],3.7%
8,Cn1nc2c(c1C(=O)NCC1CC(Cc3cccc(F)c3)=NO1)CCCC2 (centres undefined),-2%
9,COc1ccc(C(=O)NCC2CCCN2S(=O)(=O)c2cccs2)cc1OC (centres undefined),-1.78%
10,CCCc1c(C)nc2c(C(=O)NCc3ccc(F)cc3)c[nH]n2c1=O,4.27%
11,Nc1nc(NC(=O)c2ccccc2)nn1-c1ccccc1,-4.73%
12,Cc1cccc(C2c3[nH]c4ccccc4c3CCN2C(=O)CCN2CCCCO2)n1 (centres undefined),2.25%
13,N/C(=N\c1nc(=O)c2ccccc2s1)NC(=O)c1cccc(Br)c1,0.6%
14,CC1C(=O)Nc2ccc(S(=O)(=O)Nc3ccc(F)c(Cl)c3)cc2NC1=O (centres undefined),4.91%
15,Cc1ccc(O)c(NC(=O)COCc2cc(-c3ccc(F)cc3)on2)c1,-1.43%
16,Cc1sc2ncn(CC(=O)Nc3ccc(Oc4ccc(Cl)cc4)cc3)c(=O)c2c1C,2.02%
17,CCC1CN(CCNC(=O)c2scc3c2OCCO3)Cc2cc(OC)ccc2O1 (centres undefined),6.33%
18,O=c1ccc(=O)n(CN(c2ccccc2)c2ccccc2)[nH]1,4.24%
19,CCN(CC)C(=O)CN(c1ccccc1)S(=O)(=O)c1ccc(C)cc1,4.39%
20,O=C(CCNS(=O)(=O)c1ccc2[nH]c(=O)ccc2c1)N1CCC(N2CCCCC2)CC1,-4.32%
21,CC1CCCN(C(=O)C(=O)N2CCCC(C)C2)C1 (centres undefined),3.28%
22,CCCCNC(=O)c1ccc2c(c1)ncn2-c1cc(OC)c(OC)c(OC)c1,3.91%
23,O=C(Nc1nc(-c2ccc(I)cc2)cs1)c1ccc(Cl)s1,4.72%
24,CCN(c1ccccc1)c1ncnc2c1cnn2-c1ccc(Cl)cc1,5.9%
